# Calls of active or inactive are those of the source.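 Rule for the calls, unless noted: active = differentiation response of at least 50%, scaled between solvent and reference control, from cells with both markers; inactive = the rest.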
# Columns and labels:
# [1] = inhibitors of CD8+ T cell-vesicle binding, pilot screen, LFA-1/ICAM-1 modulator project, MLPCN validation set, flow cytometry (AID 2523;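 active = response below a set limit, under 55% cells CD8-positive and vesicle-bound, and CD8 cells' 90th-percentile brightness under 279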;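 for vesicle binding response: mean PE anti-B7-1 fluorescence of CD8+ cells relative to row control; 100% = QL9-loaded vesicles with DMSO vehicle in the same plate row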); conditions: 2C mouse CD8+ T cells, at 7 µM, stronger effect = lower value; double positive events: measured here: CD8+/vesicle+ event percentage
# [2] = target: Integrin beta-1 (Homo sapiens) + Integrin alpha-4 (Homo sapiens) (UniProt P13612+P05556); experiment: inhibition of HUTS-21 binding to VLA-4, pilot screen, VLA-4 allosteric modulator project, U937 cells, HUTS-21 mAb, flow cytometry, validation set (AID 2674;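 active = inhibition above 50%, about 3 SD of the validation set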;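 note: antibody binding induced by the VLA-4 ligand LDV present at three times its Kd; 0% = LDV ligand with antibody and no compound and 100% = antibody without LDV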); conditions: HUTS-21 LIBS mAb binding, at 6.7 µM, stronger effect = higher value, binding induced by LDV ligand
# [3] = superoxide lowering in aged yeast cells, pilot screen, validation compound set (AID 2706;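 active = superoxide response below 65% of plate, a cut near 3 SD across the whole screen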;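 note: yeast exposed to compound for one week at 30 degrees C before staining; 100% = mean of all compound wells on the same plate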); conditions: S. cerevisiae aging, superoxide DHE fluorescence; at 10 µM, stronger effect = lower value
# [4] = target: Beta-adrenergic receptor kinase 1 (Homo sapiens) (UniProt P25098); experiment: GRK2 binders displacing RNA aptamer, biochemical, validation, human GRK2, bead flow cytometry (AID 488806;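 active = aptamer binding inhibition above 30%, about 3 SD of noise from non-fluorescent compounds; inactive = inhibition at or below 30%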); conditions: bead-bound GRK2, FAM-aptamer displacement, at 10 µM, stronger effect = higher value
# [5] = target: Beta-2 adrenergic receptor (Homo sapiens) (UniProt P07550); experiment: beta2AR agonists driving receptor internalization, pilot screen, cell-based, FAP fluorogen, flow cytometry, validation set (AID 504459;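 active = percent response above 42, roughly 3 SD of non-fluorescent test compounds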;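 note: agonist-driven loss of surface beta2AR via internalization measured by FAP dye flow cytometry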); conditions: Am2.2-beta2AR cells, FAP surface receptor flow cytometry; at 10 µM; stronger effect = higher value
# [6] = target: AP-2 complex subunit beta (Homo sapiens) (UniProt P63010); experiment: inhibitors of arrestin peptide binding to AP2, pilot screen, biochemical, validation set, GST-AP2 beads, flow cytometry (AID 504541;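 active = inhibition above 54%, about 3 SD of non-fluorescent compounds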;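 note: AP2 carries R879A mutation and is captured from E. coli lysate; bead-bound FITC arrestin peptide fluorescence measuring arrestin peptide binding to AP2; 0% = DMSO wells and 100% = excess unlabeled arrestin peptide control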); conditions: FITC arrestin peptide, at 10 µM, stronger effect = higher value, AP2 beta2 appendage fragment, R879A mutant
# [7] = yeast V-ATPase proton transport modulators, S. cerevisiae, pHLuorin, HTS validation (AID 504600; in the data active = response above about 15%;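 note: plate controls were DMSO for no effect and reference compound for full effect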); conditions: S. cerevisiae pHLuorin cytosolic pH, at 10 µM, stronger effect = higher value
# [8] = tested on: anti-desmoglein-3 scFv antibody binding to human DSG3; experiment: inhibitors of anti-DSG3 scFv binding to DSG3, pilot screen, biochemical, validation compound set, bead-based, flow cytometry (AID 588368;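 active = binding below the plate cutoff, the plate median minus 3 SD, with a reading above zero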;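 note: signal is the median channel fluorescence of bead-bound GFP antibody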); conditions: Protein G beads, DSG3-Fc, scFv-GFP binding, at 10 µM, stronger effect = lower value
# [9] = inhibitors of fungal efflux pumps CDR1, CDR2, MDR1, pilot screen, validation compound set, multiplex, phenotypic (AID 588506;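 active = efflux inhibition above 0.42, the validation set average plus 4 SD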;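 note: Nile Red retained in cells so higher fluorescence means more efflux inhibition; 0 = negative control wells and 1 = enniatin B 25 µM full block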); conditions: S. cerevisiae pump-expressing triplex, Nile Red efflux flow cytometry; at 10 µM; stronger effect = higher value; the pumps come from Candida albicans
# [10] = target: ATP-binding cassette sub-family B member 6 (Homo sapiens) (UniProt Q9NP58); experiment: ABCB6 transporter inhibitors, pilot screen, K562-ABCB6 cells, flow cytometry, validation set (AID 588550;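 active = inhibition above the screen-wide mean plus 3 SD, about 51%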;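 note: 0% = DMSO wells and 100% = benzethonium chloride 70 µM positive control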); conditions: K562-ABCB6 porphyrin accumulation, 1 h, at 10 µM, stronger effect = higher value
# [11] = promoters of myeloid differentiation in arrested cells, primary screen, cell-based, GFP/MAC1 double positive, flow cytometry, validation set (AID 588685); conditions: ER-HoxA9 marrow cells, stronger effect = higher value, normalized: vehicle 0, fulvestrant 100;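 note: compound exposure lasts four days before antibody staining and flow analysis; 0% = DMSO wells and 100% = 5 µM fulvestrant positive control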
# [12] = RPL19A-GFP modulators, yeast TOR pathway, confirmation, cell-based, S. cerevisiae, flow cytometry, cherry picks, mother/daughter gates (AID 2270;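 active = GFP response below 50% of the DMSO control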); conditions: S. cerevisiae RPL19A-GFP strain, 3 h, at 10 µM, stronger effect = lower value, 100 = same GFP as DMSO wells
# [13] = LAP4-GFP expression modulators in yeast, confirmation, cell-based, cherry picks, flow cytometry, mother/daughter gates (AID 2271;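 active = GFP response above 150% of the DMSO control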;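 note: ratio of sample to DMSO plate mean so 100% equals DMSO level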); conditions: S. cerevisiae LAP4-GFP strain, 3 h, at 10 µM, stronger effect = higher value, 100 means same as DMSO control
# [14] = modulators of MEP2-GFP levels in yeast, confirmation, S. cerevisiae, flow cytometry GFP, cherry picks (AID 2272;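 active = GFP response above 150% of the DMSO control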;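 note: ratio of well signal to plate DMSO mean so 100% equals DMSO level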); conditions: S. cerevisiae MEP2-GFP strain, 3 h, at 10 µM, stronger effect = higher value
# [15] = AGP1-GFP expression modulators, hit retest, confirmation, cell-based, flow cytometry, S. cerevisiae, cherry picks (AID 2273;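 active = GFP response above 150% of the DMSO level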;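 note: median GFP channel fluorescence over the whole cell population gate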); conditions: S. cerevisiae AGP1-GFP strain, 3 h, at 10 µM
# [16] = modulators of CIT2-GFP expression in yeast, confirmation, S. cerevisiae, GFP fusion, cherry picks, mother/daughter gates (AID 2274;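 active = GFP response above 150% of the DMSO level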); conditions: S. cerevisiae CIT2-GFP strain, flow cytometry, 3 h, at 10 µM, stronger effect = higher value
# Beta-adrenergic receptor kinase 1 (Homo sapiens), sequence (P25098 whole entry, looked up): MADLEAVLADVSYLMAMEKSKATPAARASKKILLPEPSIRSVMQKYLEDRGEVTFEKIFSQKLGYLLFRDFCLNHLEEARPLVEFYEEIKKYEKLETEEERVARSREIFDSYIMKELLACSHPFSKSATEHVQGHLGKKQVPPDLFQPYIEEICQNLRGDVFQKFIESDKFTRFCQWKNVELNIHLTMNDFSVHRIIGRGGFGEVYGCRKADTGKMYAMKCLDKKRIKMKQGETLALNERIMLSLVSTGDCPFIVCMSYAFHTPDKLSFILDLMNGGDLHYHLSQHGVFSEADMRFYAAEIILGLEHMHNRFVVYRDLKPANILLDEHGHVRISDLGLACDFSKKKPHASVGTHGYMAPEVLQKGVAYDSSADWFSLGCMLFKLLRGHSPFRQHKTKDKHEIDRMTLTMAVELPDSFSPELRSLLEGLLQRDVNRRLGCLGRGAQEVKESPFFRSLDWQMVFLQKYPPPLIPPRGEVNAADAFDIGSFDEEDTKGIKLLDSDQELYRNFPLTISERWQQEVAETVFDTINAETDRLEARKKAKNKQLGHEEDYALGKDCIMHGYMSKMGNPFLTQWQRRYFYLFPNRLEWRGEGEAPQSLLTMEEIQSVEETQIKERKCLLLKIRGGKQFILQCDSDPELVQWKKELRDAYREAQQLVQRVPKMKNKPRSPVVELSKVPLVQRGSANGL
# Integrin beta-1 (Homo sapiens) + Integrin alpha-4 (Homo sapiens), sequence (P05556 whole entry, looked up): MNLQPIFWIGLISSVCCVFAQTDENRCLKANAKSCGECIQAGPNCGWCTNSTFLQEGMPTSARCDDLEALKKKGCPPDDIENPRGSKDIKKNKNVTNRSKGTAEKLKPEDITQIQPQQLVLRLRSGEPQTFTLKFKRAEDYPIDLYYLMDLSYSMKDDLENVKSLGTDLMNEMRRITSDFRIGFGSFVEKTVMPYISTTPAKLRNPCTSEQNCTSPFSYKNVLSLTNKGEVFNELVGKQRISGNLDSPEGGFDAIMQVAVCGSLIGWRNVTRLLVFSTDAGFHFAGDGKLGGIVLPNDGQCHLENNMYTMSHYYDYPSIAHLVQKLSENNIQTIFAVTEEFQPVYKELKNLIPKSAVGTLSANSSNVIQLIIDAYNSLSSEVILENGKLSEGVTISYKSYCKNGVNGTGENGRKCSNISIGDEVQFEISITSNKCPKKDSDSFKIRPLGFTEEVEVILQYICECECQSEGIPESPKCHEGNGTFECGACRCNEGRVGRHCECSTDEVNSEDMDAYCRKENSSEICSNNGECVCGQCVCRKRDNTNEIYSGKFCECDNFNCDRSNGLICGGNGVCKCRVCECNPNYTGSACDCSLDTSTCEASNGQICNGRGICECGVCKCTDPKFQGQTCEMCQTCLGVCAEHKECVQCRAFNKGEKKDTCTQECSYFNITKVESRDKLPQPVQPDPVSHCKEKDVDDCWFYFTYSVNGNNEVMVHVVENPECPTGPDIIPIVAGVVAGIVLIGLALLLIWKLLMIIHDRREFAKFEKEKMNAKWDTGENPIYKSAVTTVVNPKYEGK
# Integrin beta-1 (Homo sapiens) + Integrin alpha-4 (Homo sapiens), sequence (P13612 whole entry, looked up): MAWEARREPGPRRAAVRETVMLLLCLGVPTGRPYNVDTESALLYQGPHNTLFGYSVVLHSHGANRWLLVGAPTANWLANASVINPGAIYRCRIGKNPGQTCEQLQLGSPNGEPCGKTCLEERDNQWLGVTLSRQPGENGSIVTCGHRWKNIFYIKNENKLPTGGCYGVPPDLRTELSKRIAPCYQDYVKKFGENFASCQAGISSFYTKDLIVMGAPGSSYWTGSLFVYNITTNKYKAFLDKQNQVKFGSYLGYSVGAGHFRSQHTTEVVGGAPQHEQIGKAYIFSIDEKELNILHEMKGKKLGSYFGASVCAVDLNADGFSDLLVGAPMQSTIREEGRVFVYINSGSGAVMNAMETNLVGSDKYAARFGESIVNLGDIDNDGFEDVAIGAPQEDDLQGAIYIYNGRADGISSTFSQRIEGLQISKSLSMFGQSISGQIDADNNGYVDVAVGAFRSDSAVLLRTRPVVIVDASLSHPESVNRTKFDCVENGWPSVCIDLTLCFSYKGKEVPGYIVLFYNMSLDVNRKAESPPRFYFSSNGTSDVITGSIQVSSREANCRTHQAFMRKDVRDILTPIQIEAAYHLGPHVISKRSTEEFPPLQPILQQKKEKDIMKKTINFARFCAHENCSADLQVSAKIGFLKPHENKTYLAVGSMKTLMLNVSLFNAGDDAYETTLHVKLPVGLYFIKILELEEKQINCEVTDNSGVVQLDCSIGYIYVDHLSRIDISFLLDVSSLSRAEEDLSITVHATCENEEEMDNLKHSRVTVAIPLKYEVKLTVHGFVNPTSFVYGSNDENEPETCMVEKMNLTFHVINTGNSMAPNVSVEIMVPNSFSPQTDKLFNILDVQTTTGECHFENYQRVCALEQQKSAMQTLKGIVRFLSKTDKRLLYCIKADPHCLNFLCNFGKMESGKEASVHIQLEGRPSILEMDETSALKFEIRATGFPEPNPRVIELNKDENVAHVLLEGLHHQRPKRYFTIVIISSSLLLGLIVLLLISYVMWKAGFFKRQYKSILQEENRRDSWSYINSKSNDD
# AP-2 complex subunit beta (Homo sapiens), sequence (P63010 whole entry, looked up, the tested form may be a part, one chain of several): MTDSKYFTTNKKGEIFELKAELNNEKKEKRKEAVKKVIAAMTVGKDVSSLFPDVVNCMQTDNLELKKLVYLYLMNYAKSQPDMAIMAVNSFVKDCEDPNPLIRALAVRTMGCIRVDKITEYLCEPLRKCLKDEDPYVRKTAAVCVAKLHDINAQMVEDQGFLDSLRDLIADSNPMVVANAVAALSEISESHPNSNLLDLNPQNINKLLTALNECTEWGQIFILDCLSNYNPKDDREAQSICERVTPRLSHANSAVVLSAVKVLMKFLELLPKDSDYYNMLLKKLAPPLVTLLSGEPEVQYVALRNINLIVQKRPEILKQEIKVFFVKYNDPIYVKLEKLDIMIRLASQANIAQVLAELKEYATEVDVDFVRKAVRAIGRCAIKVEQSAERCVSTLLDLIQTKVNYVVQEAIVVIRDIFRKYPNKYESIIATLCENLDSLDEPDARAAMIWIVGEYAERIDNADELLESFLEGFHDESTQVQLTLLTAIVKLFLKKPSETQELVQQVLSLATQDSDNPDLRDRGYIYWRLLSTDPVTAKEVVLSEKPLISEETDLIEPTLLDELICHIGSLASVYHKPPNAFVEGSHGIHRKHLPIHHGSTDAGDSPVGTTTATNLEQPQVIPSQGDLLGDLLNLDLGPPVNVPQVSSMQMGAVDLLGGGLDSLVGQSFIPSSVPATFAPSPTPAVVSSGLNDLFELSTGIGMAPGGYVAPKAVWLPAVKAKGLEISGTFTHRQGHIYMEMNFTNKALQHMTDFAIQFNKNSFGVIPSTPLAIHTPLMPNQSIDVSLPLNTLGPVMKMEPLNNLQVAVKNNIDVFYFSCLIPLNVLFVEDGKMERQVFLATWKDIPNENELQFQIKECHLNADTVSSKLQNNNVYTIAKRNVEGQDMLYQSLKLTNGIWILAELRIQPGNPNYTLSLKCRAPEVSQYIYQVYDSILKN
# ATP-binding cassette sub-family B member 6 (Homo sapiens), sequence (Q9NP58 whole entry, looked up): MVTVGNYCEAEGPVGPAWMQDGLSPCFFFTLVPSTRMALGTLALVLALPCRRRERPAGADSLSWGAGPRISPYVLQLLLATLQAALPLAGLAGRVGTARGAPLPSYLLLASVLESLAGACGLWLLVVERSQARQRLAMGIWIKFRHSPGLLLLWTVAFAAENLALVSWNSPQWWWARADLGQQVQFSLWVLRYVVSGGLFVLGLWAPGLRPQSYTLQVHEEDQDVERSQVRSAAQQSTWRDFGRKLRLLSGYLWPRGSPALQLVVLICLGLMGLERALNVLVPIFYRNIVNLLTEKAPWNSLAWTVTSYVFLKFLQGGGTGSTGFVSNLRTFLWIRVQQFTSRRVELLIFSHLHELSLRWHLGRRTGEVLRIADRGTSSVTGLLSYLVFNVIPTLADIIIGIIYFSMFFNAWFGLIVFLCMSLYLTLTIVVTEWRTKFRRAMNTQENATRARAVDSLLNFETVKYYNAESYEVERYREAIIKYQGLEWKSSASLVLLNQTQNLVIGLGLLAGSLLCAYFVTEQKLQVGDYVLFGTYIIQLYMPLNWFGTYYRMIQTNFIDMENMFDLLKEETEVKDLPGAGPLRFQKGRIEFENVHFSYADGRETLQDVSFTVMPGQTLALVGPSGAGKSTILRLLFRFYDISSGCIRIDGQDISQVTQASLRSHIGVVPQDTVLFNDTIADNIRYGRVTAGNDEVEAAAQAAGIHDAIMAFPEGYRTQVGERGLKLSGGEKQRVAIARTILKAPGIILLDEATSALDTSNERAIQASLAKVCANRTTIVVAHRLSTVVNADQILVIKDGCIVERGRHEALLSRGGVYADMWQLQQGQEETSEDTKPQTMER
# Beta-2 adrenergic receptor (Homo sapiens), sequence (P07550 whole entry, looked up): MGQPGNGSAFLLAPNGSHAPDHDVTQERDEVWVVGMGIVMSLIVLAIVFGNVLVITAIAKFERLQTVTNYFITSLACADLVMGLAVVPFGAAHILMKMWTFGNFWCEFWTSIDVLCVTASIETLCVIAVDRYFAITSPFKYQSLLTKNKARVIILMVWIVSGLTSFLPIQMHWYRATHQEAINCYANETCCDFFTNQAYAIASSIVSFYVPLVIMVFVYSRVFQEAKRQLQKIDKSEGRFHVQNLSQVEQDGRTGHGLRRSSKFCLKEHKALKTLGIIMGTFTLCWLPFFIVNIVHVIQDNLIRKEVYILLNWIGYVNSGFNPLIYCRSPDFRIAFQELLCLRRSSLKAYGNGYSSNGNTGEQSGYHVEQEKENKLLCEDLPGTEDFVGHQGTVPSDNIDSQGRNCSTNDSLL
smiles,measurement,setting,value
COc1ccc2c(CCNC(=O)c3ccc([N+](=O)[O-])cc3)c[nH]c2c1,double positive events,[1],56.1%
same,vesicle binding response,[1],210% (inactive)
same,inhibition,[2],-5.89% (inactive)
same,superoxide response (% of plate),[3],105% (inactive)
same,aptamer binding inhibition,[4],3% (inactive)
same,response,[5],7.52% (inactive)
same,inhibition,[6],-2.03% (inactive)
same,response,[7],-0.21% (inactive)
same,binding (% of control),[8],101% (inactive)
same,efflux inhibition (fraction of control),[9],-0.03 (inactive)
same,inhibition,[10],4% (inactive)
same,differentiation response,[11],-21.6% (inactive)
NC12CC3CC(C1)CC(O)(C3)C2,double positive events,[1],65.4%
same,vesicle binding response,[1],201% (inactive)
same,inhibition,[2],2.66% (inactive)
same,superoxide response (% of plate),[3],95.4% (inactive)
same,aptamer binding inhibition,[4],3% (inactive)
same,response,[5],-10% (inactive)
same,inhibition,[6],-6.38% (inactive)
same,response,[7],2.64% (inactive)
same,binding (% of control),[8],99% (inactive)
same,efflux inhibition (fraction of control),[9],0.14 (inactive)
same,inhibition,[10],11% (inactive)
same,differentiation response,[11],4.15% (inactive)
CC(C)(C)C(=O)NC(=S)NNC(=O)c1sc2ccccc2c1Cl,GFP response vs DMSO,[12],116% (inactive)
same,GFP response relative to DMSO,[13],242% (active)
same,GFP response vs DMSO,[14],122% (inactive)
same,"GFP response, % of DMSO",[15],137% (inactive)
same,"GFP response, % of DMSO",[16],106% (inactive)
same,"GFP response, % of DMSO",[16]; measured here: daughter cell gate,90.5%
same,"GFP response, % of DMSO",[16]; measured here: mother cell gate,91.5%
O=C(/C=C/c1ccc2c(c1)OCO2)c1ccccn1,double positive events,[1],60.4%
same,vesicle binding response,[1],181% (inactive)
same,inhibition,[2],4.84% (inactive)
same,superoxide response (% of plate),[3],89.8% (inactive)
same,aptamer binding inhibition,[4],1% (inactive)
same,response,[5],-23.4% (inactive)
same,inhibition,[6],-13% (inactive)
same,response,[7],-4.66% (inactive)
same,binding (% of control),[8],102% (inactive)
same,efflux inhibition (fraction of control),[9],0 (inactive)
same,inhibition,[10],-8% (inactive)
same,differentiation response,[11],-5.97% (inactive)
COc1cc2c(cc1OC)C1(CCCCC1)CN(C)C2,double positive events,[1],57.3%
same,vesicle binding response,[1],258% (inactive)
same,inhibition,[2],16% (inactive)
same,superoxide response (% of plate),[3],103% (inactive)
same,aptamer binding inhibition,[4],5% (inactive)
same,response,[5],5.44% (inactive)
same,inhibition,[6],4.18% (inactive)
same,response,[7],1.68% (inactive)
same,binding (% of control),[8],89% (inactive)
same,efflux inhibition (fraction of control),[9],0.12 (inactive)
same,inhibition,[10],-22% (inactive)
same,differentiation response,[11],4% (inactive)
Nc1ccc2[nH]ncc2c1,double positive events,[1],62.1%
same,vesicle binding response,[1],174% (inactive)
same,inhibition,[2],-8.62% (inactive)
same,superoxide response (% of plate),[3],110% (inactive)
same,aptamer binding inhibition,[4],12% (inactive)
same,response,[5],20.4% (inactive)
same,inhibition,[6],11.5% (inactive)
same,response,[7],1.54% (inactive)
same,binding (% of control),[8],104% (inactive)
same,efflux inhibition (fraction of control),[9],0.73 (active)
same,inhibition,[10],-7% (inactive)
same,differentiation response,[11],87.2% (active)
CCOC(=O)c1cnc2ccc(C(=O)OC)cc2c1Nc1ccc2c(c1)OCCO2,double positive events,[1],63.9%
same,vesicle binding response,[1],266% (inactive)
same,inhibition,[2],0.59% (inactive)
same,superoxide response (% of plate),[3],99.1% (inactive)
same,aptamer binding inhibition,[4],6% (inactive)
same,response,[5],-25.7% (inactive)
same,inhibition,[6],-8.06% (inactive)
same,response,[7],-27.9% (inactive)
same,binding (% of control),[8],97.4% (inactive)
same,efflux inhibition (fraction of control),[9],0.08 (inactive)
same,inhibition,[10],-2% (inactive)
same,differentiation response,[11],-0.06% (inactive)
C=CCn1c(SCC(=O)NC2CCCCC2)nc2ccccc2c1=O,double positive events,[1],57.6%
same,vesicle binding response,[1],172% (inactive)
same,inhibition,[2],4.27% (inactive)
same,superoxide response (% of plate),[3],114% (inactive)
same,aptamer binding inhibition,[4],3% (inactive)
same,response,[5],-5.54% (inactive)
same,inhibition,[6],1.93% (inactive)
same,response,[7],11.4% (inactive)
same,binding (% of control),[8],99.2% (inactive)
same,efflux inhibition (fraction of control),[9],0 (inactive)
same,inhibition,[10],-4% (inactive)
same,differentiation response,[11],-17.7% (inactive)
C[C@H](NC(=O)OC(C)(C)C)C(=O)NCC1CCC(C(=O)O)CC1 (some centres not stated),double positive events,[1],58%
same,vesicle binding response,[1],166% (inactive)
same,inhibition,[2],5.03% (inactive)
same,superoxide response (% of plate),[3],95.3% (inactive)
same,aptamer binding inhibition,[4],6% (inactive)
same,response,[5],-13.5% (inactive)
same,inhibition,[6],-1.54% (inactive)
same,response,[7],1.21% (inactive)
same,binding (% of control),[8],99.5% (inactive)
same,efflux inhibition (fraction of control),[9],-0.06 (inactive)
same,inhibition,[10],6% (inactive)
same,differentiation response,[11],0.8% (inactive)
Fc1cccc(Cc2noc(CN3CCN(c4cnccn4)CC3)n2)c1,double positive events,[1],56.6%
same,vesicle binding response,[1],45.8% (inactive)
same,inhibition,[2],-3.57% (inactive)
same,superoxide response (% of plate),[3],108% (inactive)
same,aptamer binding inhibition,[4],-1% (inactive)
same,response,[5],-4.45% (inactive)
same,inhibition,[6],56.4% (active)
same,response,[7],-3.37% (inactive)
same,binding (% of control),[8],97.4% (inactive)
same,efflux inhibition (fraction of control),[9],0.11 (inactive)
same,inhibition,[10],0% (inactive)
same,differentiation response,[11],41.3% (inactive)
CC(COc1ccccc1)N(CCCl)Cc1ccccc1 (configuration not stated),double positive events,[1],70.8%
same,vesicle binding response,[1],566% (inactive)
same,inhibition,[2],6.46% (inactive)
same,superoxide response (% of plate),[3],97.4% (inactive)
same,aptamer binding inhibition,[4],2% (inactive)
same,response,[5],-7.17% (inactive)
same,inhibition,[6],1.11% (inactive)
same,response,[7],2.49% (inactive)
same,binding (% of control),[8],100% (inactive)
same,efflux inhibition (fraction of control),[9],-0.35 (inactive)
same,inhibition,[10],10% (inactive)
same,differentiation response,[11],0% (inactive)
Cc1ccc2c(c1)C1CN(C)CCC1N2C(=O)c1ccc(Cl)c(S(=O)(=O)N2CCOCC2)c1 (configuration not stated),GFP response vs DMSO,[12],102% (inactive)
same,GFP response relative to DMSO,[13],107% (inactive)
same,GFP response vs DMSO,[14],102% (inactive)
same,"GFP response, % of DMSO",[15],102% (inactive)
same,"GFP response, % of DMSO",[16],112% (inactive)
